Source: publication PMC8384837, “Expanding the binding specificity for RNA recognition by a PUF domain”

Tests used:
Test in all cases: yeast three-hybrid, YBZ-1, SC-Leu-His + 0.5 mM 3-AT, 4 days
Settings in all cases: tags: N-Gal4 AD-HA kept; label: inside an RPR1-promoter hybrid RNA with tandem MS2 sites; ssRNA
PUM1 PUF domain R3-TRV = PUM1 PUF domain R3-TRV (Homo sapiens, UniProt Q14671 828-1176, C935T;Q939V)
Procedure, shortened: (§1)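 Sequencing with Illumina followed PCR amplification of the repeat regions from transformants grown four days on SC-Leu (input) or SC-Leu-His + 0.5 mM 3-AT (selection). The transformants were strain YBZ-1 with a LexA–MS2 coat fusion and a HIS3 reporter, carrying Pumilio-1 PUF domain libraries and matching RNA elements. The interaction score is the log change in variant frequency from input to selection, computed in log2 with a pseudocount of 1 for absent variants.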

PUM1 PUF domain R3-LRL = PUM1 PUF domain R3-LRL (Homo sapiens, UniProt Q14671 828-1176, C935L;Q939L)
Procedure, shortened: as §1

PUM1 PUF domain R7-MSG = PUM1 PUF domain R7-MSG (Homo sapiens, UniProt Q14671 828-1176, S1079M;N1080S;E1083G)
Procedure, shortened: as §1

PUM1 PUF domain R8-KFM = PUM1 PUF domain R8-KFM (Homo sapiens, UniProt Q14671 828-1176, N1122K;Y1123F;Q1126M)
Procedure, shortened: as §1

PUM1 PUF domain R4-QPC = PUM1 PUF domain R4-QPC (Homo sapiens, UniProt Q14671 828-1176, N971Q;H972P;Q975C)
Procedure, shortened: as §1

PUM1 PUF domain R8-RFA = PUM1 PUF domain R8-RFA (Homo sapiens, UniProt Q14671 828-1176, N1122R;Y1123F;Q1126A)
Procedure, shortened: as §1

PUM1 PUF domain R6-FYK = target: T1, PUM1 PUF domain R6-FYK (Homo sapiens, UniProt Q14671 828-1176, N1043F;Q1047K)
T1 sequence: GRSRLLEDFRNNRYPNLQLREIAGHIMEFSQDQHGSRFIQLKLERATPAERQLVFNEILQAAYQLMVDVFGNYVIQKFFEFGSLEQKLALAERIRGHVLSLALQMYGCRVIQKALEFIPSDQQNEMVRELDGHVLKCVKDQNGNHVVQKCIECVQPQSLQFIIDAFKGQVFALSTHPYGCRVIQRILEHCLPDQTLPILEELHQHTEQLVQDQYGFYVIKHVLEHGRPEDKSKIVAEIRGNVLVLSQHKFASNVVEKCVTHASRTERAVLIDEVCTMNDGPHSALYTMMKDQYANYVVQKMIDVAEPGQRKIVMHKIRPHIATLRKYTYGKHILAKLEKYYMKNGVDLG
Procedure, shortened: as §1

PUM1 PUF domain R5-RGN = PUM1 PUF domain R5-RGN (Homo sapiens, UniProt Q14671 828-1176, C1007R;R1008G;Q1011N)
Procedure, shortened: as §1

PUM1 PUF domain R3-SRW = PUM1 PUF domain R3-SRW (Homo sapiens, UniProt Q14671 828-1176, C935S;Q939W)
Procedure, shortened: as §1

PUM1 PUF domain R4-DRI = PUM1 PUF domain R4-DRI (Homo sapiens, UniProt Q14671 828-1176, N971D;H972R;Q975I)
Procedure, shortened: as §1

PUM1 PUF domain R4-SRS = PUM1 PUF domain R4-SRS (Homo sapiens, UniProt Q14671 828-1176, N971S;H972R;Q975S)
Procedure, shortened: as §1

PUM1 PUF domain R3-SSQ = PUM1 PUF domain R3-SSQ (Homo sapiens, UniProt Q14671 828-1176, C935S;R936S)
Procedure, shortened: as §1

PUM1 PUF domain R3-VCI = PUM1 PUF domain R3-VCI (Homo sapiens, UniProt Q14671 828-1176, C935V;R936C;Q939I)
Procedure, shortened: as §1

PUM1 PUF domain R2-RRV = PUM1 PUF domain R2-RRV (Homo sapiens, UniProt Q14671 828-1176, N899R;Y900R;Q903V)
Procedure, shortened: as §1

PUM1 PUF domain R5-RSS = PUM1 PUF domain R5-RSS (Homo sapiens, UniProt Q14671 828-1176, C1007R;R1008S;Q1011S)
Procedure, shortened: as §1

PUM1 PUF domain R5-RCD = PUM1 PUF domain R5-RCD (Homo sapiens, UniProt Q14671 828-1176, C1007R;R1008C;Q1011D)
Procedure, shortened: as §1

PUM1 PUF domain R5-KRA = PUM1 PUF domain R5-KRA (Homo sapiens, UniProt Q14671 828-1176, C1007K;Q1011A)
Procedure, shortened: as §1

GGCUAGAACUAGUGGAUCCCCCGGCGCCCGGCGGCUCGAGCCCGGGUAAGUGUAAUUAGUCUGCAUGCCGCCGGGCGCCAUGCCUGCAGGUCGACUCUAGAAAACAUG
binding signal (PUM1 PUF domain R3-TRV): 2.79 log2 enrichment (interaction score) | binding signal (PUM1 PUF domain R3-LRL): 0.28 log2 enrichment (interaction score)

GGCUAGAACUAGUGGAUCCCCCGGCGCCCGGCGGCUCGAGCCCGGGUAAGUUUAAAUAGUCUGCAUGCCGCCGGGCGCCAUGCCUGCAGGUCGACUCUAGAAAACAUG
binding signal (PUM1 PUF domain R7-MSG): 3.37 log2 enrichment (interaction score)

GGCUAGAACUAGUGGAUCCCCCGGCGCCCGGCGGCUCGAGCCCGGGUAAGUGUAAAUAGUCUGCAUGCCGCCGGGCGCCAUGCCUGCAGGUCGACUCUAGAAAACAUG
binding signal (PUM1 PUF domain R8-KFM): 2.58 log2 enrichment (interaction score) | binding signal (PUM1 PUF domain R4-QPC): 0.51 log2 enrichment (interaction score) | binding signal (PUM1 PUF domain R3-TRV): 2.47 log2 enrichment (interaction score) | binding signal (PUM1 PUF domain R8-RFA): 5.72 log2 enrichment (interaction score) | binding signal (PUM1 PUF domain R6-FYK): 5.82 log2 enrichment (interaction score) | binding signal (PUM1 PUF domain R5-RGN): 0.69 log2 enrichment (interaction score) | binding signal (PUM1 PUF domain R3-SRW): 2.61 log2 enrichment (interaction score) | binding signal (PUM1 PUF domain R4-DRI): 5.23 log2 enrichment (interaction score) | binding signal (PUM1 PUF domain R4-SRS): 3.11 log2 enrichment (interaction score) | binding signal (PUM1 PUF domain R3-SSQ): 2.66 log2 enrichment (interaction score) | binding signal (PUM1 PUF domain R3-VCI): 2.74 log2 enrichment (interaction score)

GGCUAGAACUAGUGGAUCCCCCGGCGCCCGGCGGCUCGAGCCCGGGUAAGUGUAAAGAGUCUGCAUGCCGCCGGGCGCCAUGCCUGCAGGUCGACUCUAGAAAACAUG
binding signal (PUM1 PUF domain R2-RRV): 2.5 log2 enrichment (interaction score)

GGCUAGAACUAGUGGAUCCCCCGGCGCCCGGCGGCUCGAGCCCGGGUAAGUGUUAAUAGUCUGCAUGCCGCCGGGCGCCAUGCCUGCAGGUCGACUCUAGAAAACAUG
binding signal (PUM1 PUF domain R5-RSS): 2.86 log2 enrichment (interaction score) | binding signal (PUM1 PUF domain R5-RGN): 2.27 log2 enrichment (interaction score) | binding signal (PUM1 PUF domain R5-RCD): 2.68 log2 enrichment (interaction score) | binding signal (PUM1 PUF domain R5-KRA): 0.81 log2 enrichment (interaction score)

GGCUAGAACUAGUGGAUCCCCCGGCGCCCGGCGGCUCGAGCCCGGGUAAGCGUAAAUAGUCUGCAUGCCGCCGGGCGCCAUGCCUGCAGGUCGACUCUAGAAAACAUG
binding signal (PUM1 PUF domain R8-KFM): 2.54 log2 enrichment (interaction score) | binding signal (PUM1 PUF domain R8-RFA): 5.73 log2 enrichment (interaction score)

GGCUAGAACUAGUGGAUCCCCCGGCGCCCGGCGGCUCGAGCCCGGGUAAGUGUAUAUAGUCUGCAUGCCGCCGGGCGCCAUGCCUGCAGGUCGACUCUAGAAAACAUG
binding signal (PUM1 PUF domain R4-QPC): 2.52 log2 enrichment (interaction score) | binding signal (PUM1 PUF domain R4-SRS): 0.95 log2 enrichment (interaction score)
